{"source": "paper PMC4336329", "about": "(PLoS ONE, 2015)", "note": "The campaign covered roughly 310,000 compounds. About 14,000 (4.5%) showed an effect of 50% or more. Effects have a minus sign here. Shown is part of a subset that was picked to be rich in strong results.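 Also: peak tail current of the secondary pulse compared with the same well before compound.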"}
{"target": "human ether-à-go-go-related gene (hERG) potassium channel (human, UniProt Q12809)", "sequence (Q12809 whole entry, looked up)": "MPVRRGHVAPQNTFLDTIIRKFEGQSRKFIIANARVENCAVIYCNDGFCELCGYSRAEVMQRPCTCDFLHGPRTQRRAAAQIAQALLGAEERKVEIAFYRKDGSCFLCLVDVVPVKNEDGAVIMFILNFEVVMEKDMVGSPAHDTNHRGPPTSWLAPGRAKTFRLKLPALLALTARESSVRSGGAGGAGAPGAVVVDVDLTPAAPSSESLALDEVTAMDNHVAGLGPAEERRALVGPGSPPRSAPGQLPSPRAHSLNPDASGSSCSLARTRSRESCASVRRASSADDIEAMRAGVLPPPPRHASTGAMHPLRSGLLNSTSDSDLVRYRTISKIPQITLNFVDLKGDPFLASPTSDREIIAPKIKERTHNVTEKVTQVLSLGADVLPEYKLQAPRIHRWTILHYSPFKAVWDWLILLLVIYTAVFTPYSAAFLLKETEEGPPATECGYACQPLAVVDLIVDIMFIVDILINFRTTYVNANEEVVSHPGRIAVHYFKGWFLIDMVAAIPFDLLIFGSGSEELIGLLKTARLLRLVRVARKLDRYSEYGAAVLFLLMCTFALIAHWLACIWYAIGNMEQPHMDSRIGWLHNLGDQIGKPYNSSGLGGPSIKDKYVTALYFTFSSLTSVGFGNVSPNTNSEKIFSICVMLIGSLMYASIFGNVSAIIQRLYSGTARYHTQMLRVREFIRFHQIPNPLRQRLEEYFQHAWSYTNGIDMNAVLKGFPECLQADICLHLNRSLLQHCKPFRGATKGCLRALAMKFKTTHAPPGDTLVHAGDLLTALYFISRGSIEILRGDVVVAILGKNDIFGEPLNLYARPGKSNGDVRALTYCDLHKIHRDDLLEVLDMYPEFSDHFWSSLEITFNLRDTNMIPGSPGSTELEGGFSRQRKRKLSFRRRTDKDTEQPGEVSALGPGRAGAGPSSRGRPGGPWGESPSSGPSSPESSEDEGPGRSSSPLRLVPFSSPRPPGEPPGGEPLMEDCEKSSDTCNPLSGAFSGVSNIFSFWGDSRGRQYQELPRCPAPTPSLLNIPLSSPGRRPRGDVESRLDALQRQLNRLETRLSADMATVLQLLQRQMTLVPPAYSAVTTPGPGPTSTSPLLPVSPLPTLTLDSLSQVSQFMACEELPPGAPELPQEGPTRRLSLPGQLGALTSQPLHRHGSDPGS", "assay": "primary screen, population patch clamp on CHO cells stably expressing hERG; higher = less effect of the substance", "units": {"hERG current change (%, negative = inhibition) at 10uM": "%"}}
{"smiles": "Cc1nn(CC(=O)NCC(C)c2ccccc2)c(=O)c2cc3occc3n12", "note": "(centres unmarked)", "hERG current change (%, negative = inhibition) at 10uM": -3.5}
{"smiles": "O=[N+]([O-])c1ccc2c(OCc3nnc(-c4ccccc4Br)o3)ncnc2c1", "hERG current change (%, negative = inhibition) at 10uM": -74.1}
{"smiles": "COc1ccccc1Oc1ccc(S(=O)(=O)N2CCCC2)cc1", "hERG current change (%, negative = inhibition) at 10uM": -77.3}
{"smiles": "Cc1ccc(S(=O)(=O)c2nc(C)c3c(n2)CCC3)cc1", "hERG current change (%, negative = inhibition) at 10uM": 3.61}
{"smiles": "CN(CC(=O)Nc1ccc(Cl)cc1F)C1CCS(=O)(=O)C1", "note": "(centres unmarked)", "hERG current change (%, negative = inhibition) at 10uM": -20.6}
{"smiles": "CCOc1ccc(CCNC(=O)COC(=O)/C=C/c2ccco2)cc1OCC", "hERG current change (%, negative = inhibition) at 10uM": 12.9}
{"smiles": "O=C(c1ccc2c(=O)n3c(nc2c1)CCCCC3)N1CCN(c2ccc(Cl)cc2)CC1", "hERG current change (%, negative = inhibition) at 10uM": -48}
{"smiles": "CCN1CCN(C(CNS(=O)(=O)c2ccc(OC)cc2)c2cccnc2)CC1", "note": "(centres unmarked)", "hERG current change (%, negative = inhibition) at 10uM": -45.4}
{"smiles": "CCN1CCN(c2ccc([N+](=O)[O-])cc2C#N)CC1", "hERG current change (%, negative = inhibition) at 10uM": -68.2}
{"smiles": "Cc1cc(NC(=O)CSc2nc(-c3ccc(Br)cc3)nc3c2c(=O)n(C)c(=O)n3C)no1", "hERG current change (%, negative = inhibition) at 10uM": -8.93}
{"smiles": "COc1ccccc1NC(=S)NC(=O)C(C)C", "hERG current change (%, negative = inhibition) at 10uM": -21.8}
{"smiles": "CCc1nn(CCCC(=O)NCc2cc(Br)ccc2OC)c(=O)c2cc3occc3n12", "hERG current change (%, negative = inhibition) at 10uM": -2.73}
{"smiles": "O=C(CN(C(=O)c1csnn1)c1ccc(F)c(Cl)c1)NCc1ccc(F)cc1", "hERG current change (%, negative = inhibition) at 10uM": 7.3}
{"smiles": "Cn1c2ccccc2c2cc(/C=C(\\NC(=O)c3ccccc3)C(=O)O)ccc21", "hERG current change (%, negative = inhibition) at 10uM": 9.22}
{"smiles": "O=C(CCCc1nc(-c2ccc(Cl)cc2)no1)NC1CCCC1", "hERG current change (%, negative = inhibition) at 10uM": -1.19}
{"smiles": "Cc1ccc(N2CC(C(=O)N3CCC(C(=O)Nc4cccc(Br)c4)CC3)CC2=O)cc1", "note": "(centres unmarked)", "hERG current change (%, negative = inhibition) at 10uM": -60.1}
{"smiles": "CCc1cc(C(=O)N2CCN(C(=O)c3ccco3)CC2)sc1C", "hERG current change (%, negative = inhibition) at 10uM": 10.6}
{"smiles": "CCC(C)[C@H](NC(=O)[C@@H]1Cc2ccccc2CN1)C(=O)NCc1ccc(OC)cc1", "note": "(some centres unmarked)", "hERG current change (%, negative = inhibition) at 10uM": -32.7}
{"smiles": "C#CCOCCOCCOCCNc1nc(N2CCN(C(=O)CCCCCCCCCCNC(=O)[C@H](CCC(=O)O)n3cc(CCCCCN)nn3)CC2)nc(N2CCN(C(=O)CCCCCCCCCCNC(=O)[C@@H]([C@H](C)O)n3cc(C)nn3)CC2)n1", "hERG current change (%, negative = inhibition) at 10uM": 20.1}
{"smiles": "Cc1cccc(NC(=S)NC2CC3CCCC(C2)N3Cc2cccs2)c1C", "note": "(centres unmarked)", "hERG current change (%, negative = inhibition) at 10uM": -37.9}
{"smiles": "COCCCNC(=O)Cc1c(C)c2c(cc(C)c3c(C(C)(C)C)coc32)oc1=O", "hERG current change (%, negative = inhibition) at 10uM": -32.3}
{"smiles": "CCN1CCCC1CNC(=O)c1csc2c1CCCC2", "note": "(centres unmarked)", "hERG current change (%, negative = inhibition) at 10uM": -38.9}
{"smiles": "CN(C)S(=O)(=O)c1cccc(NC(=O)CNCC2CCCCC2)c1.O=C(O)C(=O)O", "hERG current change (%, negative = inhibition) at 10uM": -1.77}
{"smiles": "[O-][n+]1onc2c1CCC1N(O)C(c3ccccc3)CC21O", "note": "(centres unmarked)", "hERG current change (%, negative = inhibition) at 10uM": 14.7}
{"smiles": "O=C(Nc1ccccc1N1CCCC1)c1ccc(Br)o1", "hERG current change (%, negative = inhibition) at 10uM": -22.4}
{"smiles": "Cc1ccc(CNCCc2ccccc2F)cc1.Cl", "hERG current change (%, negative = inhibition) at 10uM": -31.8}
{"smiles": "Cc1c(CC(=O)N2C[C@H]3C[C@@H](C2)c2cccc(=O)n2C3)c(=O)oc2cc(O)c(Cl)cc12", "hERG current change (%, negative = inhibition) at 10uM": 9.44}
{"smiles": "C=CCn1cnc2c(oc3ccccc32)c1=O", "hERG current change (%, negative = inhibition) at 10uM": 4.04}
{"smiles": "O=C(Nc1nnc(CCN2CCCCC2)s1)c1ccc(Br)cc1", "hERG current change (%, negative = inhibition) at 10uM": -51.4}
{"smiles": "COC(=O)c1c(NC(=O)c2ccco2)sc2c1CCN(C(C)C)C2.Cl", "hERG current change (%, negative = inhibition) at 10uM": -62.5}
{"smiles": "CC(C)c1ccc(CNc2ccc3c(c2)ncn3C)cc1", "hERG current change (%, negative = inhibition) at 10uM": 9.16}
{"smiles": "C=CCn1c(Cc2cccs2)nnc1SCC(=O)NCc1ccco1", "hERG current change (%, negative = inhibition) at 10uM": -1.47}
{"smiles": "CC(C)NC(=O)CN1C(=O)CSc2ccc(S(=O)(=O)N3CCCC3)cc21", "hERG current change (%, negative = inhibition) at 10uM": 15.6}
{"smiles": "O=C(Nc1ccc(N2CCN(C(=O)c3ccccc3)CC2)c(Cl)c1)c1ncn[nH]1", "hERG current change (%, negative = inhibition) at 10uM": -5.79}
{"smiles": "CCOC(=O)C1CCCN(S(=O)(=O)c2cn(C)c(=O)n(C)c2=O)C1", "note": "(centres unmarked)", "hERG current change (%, negative = inhibition) at 10uM": 12.8}
{"smiles": "Cc1ccc(OCc2cc(C(=O)N3CCC(Oc4cccnc4)CC3)no2)cc1C", "hERG current change (%, negative = inhibition) at 10uM": -56.7}
{"smiles": "Cc1ccc(Cn2nc(C)c(NC(=O)CCCn3nc([N+](=O)[O-])c(Cl)c3C)c2C)cc1", "hERG current change (%, negative = inhibition) at 10uM": -50.7}
{"smiles": "Cc1cc(C)cc(OCC(=O)Nc2cc(C)on2)c1", "hERG current change (%, negative = inhibition) at 10uM": 15.9}
{"smiles": "O=C(c1ccc2c(c1)ncn2C1CCCCCC1)N1CCC2(CC1)OCCO2", "hERG current change (%, negative = inhibition) at 10uM": -2.37}
{"smiles": "C=CCNCCCOc1ccc(Cl)cc1C(C)(C)C.O=C(O)C(=O)O", "hERG current change (%, negative = inhibition) at 10uM": -60.8}
{"smiles": "Cc1ccccc1N1C(=O)CSC1=C(C#N)C#N", "hERG current change (%, negative = inhibition) at 10uM": 18.3}
{"smiles": "Cl.c1ccc2c(c1)N1CCN=C1N2CCN1CCCCC1", "hERG current change (%, negative = inhibition) at 10uM": -15.3}
{"smiles": "Cc1ccc(CN2CCN(CC(=O)N=Nc3c(O)[nH]c4ccccc34)CC2)cc1", "hERG current change (%, negative = inhibition) at 10uM": -73.5}
{"smiles": "CN(Cc1nccs1)C(=O)c1ccc(OC2CCN(Cc3ccccn3)CC2)cc1", "hERG current change (%, negative = inhibition) at 10uM": -11.5}
